This is an account of results in PubChem BioAssay AID651954 (NMMLSC, 2012).

In all, about 1,500 compounds went through this assay and about 160 (11%) were called active. These entries were drawn from the full list. Unmarked numbers belong to inactive results. Cut-off read from the data, not from the text of the source: active = inhibition above about 60%; inactive = the rest.

A short description of this assay: inhibitors of lytic granule exocytosis, confirmation, TALL-104 cells, flow cytometry, Cherry Pick01 (AID 651954).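 Note: 0% = stimulated vehicle wells and 100% = unstimulated wells.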 To be noted: LAMP-1 externalization, at 10 µM, hits give high values, stimulated with PMA plus thapsigargin.
By inhibition is commonly meant the drop in the measured response relative to a control, in per cent. In the case of `Cc1cccc(N2CCC(NCc3c(C(=O)N4CCCCC4)nc4c(C)cccn34)CC2)c1`, the inhibition is -4.45%.

In the case of `COc1cccc(NC(=O)C2C(c3ccccc3)C2(Cl)Cl)c1` (stereo unspecified), the inhibition was 0.14%.

Turning to `Cc1ccc(NC(=O)c2cc(-c3ccc(C)o3)nc3ccccc23)nc1`, the inhibition is -10.9%.

For the molecule `COc1ccc(-c2cc(C(=O)N(C)Cc3ccccc3)c3ccccc3n2)cc1`, the inhibition is -6.15%.

With `COc1ccccc1N1CCN(c2ncnc3sc(C)c(-c4ccccc4)c23)CC1`, the inhibition is -3.66%.

Regarding `CC1CCN(c2ccc([N+](=O)[O-])cc2C(N)=O)CC1`, the inhibition is -4.56%.

Regarding `Cc1cccc(N(CC(=O)Nc2ccc(-c3nc4ccc(C)cc4s3)cc2)S(C)(=O)=O)c1`, the inhibition was 29%.

`COc1ccc(CCNCc2c(-c3ccccc3)n(C)c3ccccc23)cc1`: the inhibition was 6.74%.

`CCCCc1ccc(NC(=S)NCCCN2CCOCC2)cc1`: the inhibition is -11.7%.

As to `COc1cccc(CN(C)CC2CCCN(CCc3ccc(Cl)cc3)C2)c1OC` (stereo unspecified), the inhibition was -10.6%.

As for `COc1ccc(-c2cn[nH]c2-c2ccc(OC)cc2)cc1`, the inhibition is 2.16%.

Turning to `CS(=O)(=O)N(Cc1ccc(Cl)cc1)c1ccc(C(=O)NCCSCc2ccco2)cc1`, the inhibition is 17.9%.

As to `Cc1cnc(C(=O)OCc2c(C)cc(C(C)(C)C)cc2C)cn1`, the inhibition is -3.52%.

In the case of `COc1ccccc1C1=Nc2cccc3cccc(c23)N1`, the inhibition is -15.4%.

In the case of `Cc1ccc(-c2ccnc3nc(Sc4ncc(C(F)(F)F)cc4Cl)nn23)cc1`, the inhibition was -4.56%.

For the molecule `O=C(COc1ccc(Cl)cc1)N1CCN(c2cccc(C(F)(F)F)c2)CC1`, the inhibition was 5.85%.

Turning to `COc1cccc(COc2ccc(N(C)S(=O)(=O)c3ccccc3)cc2)c1`, the inhibition is -7.06%.

For the molecule `CC(=O)C[C@@H](O)CC(=O)[C@H]1OC(=O)CCCCCCc2ccccc21`, the inhibition was -13.1%.

Take `CC(C)Cn1cnc2c(SCc3ccc(Cl)cc3)nc(N)nc21`: the inhibition is -12.1%.

In the case of `CC(=O)Nc1ccc(-c2csc(NC(=O)Nc3ccccc3)n2)cc1`, the inhibition is 55.2%.

`CS(=O)(=O)N(CC(O)Cn1c2ccccc2c2ccccc21)c1cccc2ccccc12` (stereo unspecified): the inhibition is 5.69%.

Regarding `COc1cccc(CN(C)CC(O)COC(c2ccccc2)c2ccccc2C)c1` (stereo unspecified), the inhibition is -4.22%.

Turning to `O=S(=O)(c1ccccc1)N(Cc1cccc(F)c1)c1ccccc1`, the inhibition is -7.22%.

Turning to `CC(C)c1ccccc1OCC(O)CN(CC(O)COc1cccc2ccccc12)C(C)C` (stereo unspecified), the inhibition was 87.3% (active).

As for `COc1ccc(-c2csc(Nc3ccc(O)cc3)n2)cc1`, the inhibition was -6.12%.

For `C=CCn1c(SCc2csc(C)n2)nc2scc(-c3ccc(C)o3)c2c1=O`, the inhibition was -12.8%.

Turning to `CCOC(=O)C1(CCOc2ccccc2)CCN(Cc2cc(OC)c(O)cc2Cl)CC1`, the inhibition was -6.73%.

As to `Brc1ccccc1C1Nc2cccc3cccc(c23)N1`, the inhibition is 106% (active).

For `COc1ccc(OC)c(NC(=O)CN(C)CCOc2ccc(Br)cc2)c1`, the inhibition was -14.9%.

With `CCN1C(=O)[C@H]2[C@@H](c3ccc(-c4ccc(F)cc4)cc3)N[C@@](Cc3ccccc3)(C(=O)OC)[C@H]2C1=O`, the inhibition is -2.41%.

Regarding `CN(c1ccccc1)S(=O)(=O)c1ccc(C(=O)NCCc2ccccc2)cc1`, the inhibition was -3.54%.

In the case of `COc1ccc(-c2oc3ncnc(NCCCO)c3c2-c2ccc(OC)cc2)cc1`, the inhibition is -0.03%.

For the molecule `CCCC(=O)Nc1nc2ccc(NC(=O)c3c(F)c(F)c(OC)c(F)c3F)cc2s1`, the inhibition is -1.52%.

In the case of `O=C(NC(=O)c1ccccc1N1CCCCC1)Nc1ccc(Br)cc1`, the inhibition was -13.3%.

Take `CCOC(=O)C1(CCOc2ccccc2)CCN(Cc2ccc(C#CCCO)cc2)CC1`: the inhibition was -4.45%.

As for `COc1ccc(CC(N)c2csc(NC(=O)Nc3ccc(C(C)C)cc3)n2)cc1` (stereo unspecified), the inhibition was 11.2%.

Turning to `COc1ccccc1CN1CCN(C(c2ccccc2)c2ccccc2)CC1`, the inhibition is -12.1%.

In the case of `Cc1cccc2sc(N(CCCN(C)C)C(=O)CCS(=O)(=O)c3ccccc3)nc12`, the inhibition was 7.86%.

As to `CCc1ccc(-c2cc3c(=O)n(CC(=O)NCCCN4CCN(Cc5ccccc5)CC4)nc(C)n3n2)cc1`, the inhibition was 34.9%.

Regarding `Oc1ccccc1-c1cc(-c2ccc(Cl)cc2)n[nH]1`, the inhibition is -11.6%.

In the case of `Cn1sc(=O)c2cc(S(=O)(=O)NC3CC3)ccc21`, the inhibition is 79.8% (active).

`COC(=O)[C@H](Cc1ccccc1)NC(=O)[C@@H]1C[C@H]1[C@@H](NC(=O)OCc1ccccc1)c1ccccc1`: the inhibition was 48%.

For `CN1CCN(C2Cc3ccc(Cl)cc3Sc3ccc(F)cc32)CC1` (stereo unspecified), the inhibition was 15%.

Regarding `CCCC(C(=O)n1nc(C)cc1C)C(NS(=O)(=O)c1ccc(C)cc1)c1ccccc1` (stereo unspecified), the inhibition was 1.32%.

As to `O=C(Nc1ccc(Cl)cc1)Nc1nnc(/C=C/c2ccccc2)s1`, the inhibition was -2.86%.

On to `Nc1c(C(=O)c2cccs2)sc2nsc(SCCN3CCCCC3)c12`, for which the inhibition is 22%.

Turning to `COc1ccc(-c2cc(NC=O)c3ncc(-c4ccccc4)n3c2)cc1OC`, the inhibition was 80.3% (active).

Regarding `COc1cccc(CNc2nc(C(F)(F)F)nc3ccccc23)c1`, the inhibition is -14.3%.

On to `O=S(=O)(Nc1ccc(O)c2ccccc12)c1ccc(OC(F)(F)F)cc1`, for which the inhibition is -11.4%.

On to `OCCNc1nc(Nc2ccc(Cl)c(Cl)c2)nc2ccccc12`, for which the inhibition is -11.3%.

`O=C(NCc1ccccc1)C(c1ccccc1)N(C(=O)c1csnn1)c1ccc(F)cc1` (stereo unspecified): the inhibition was -12.2%.

Consider `COc1ccc(CCNC(=O)C2CC3Cn4c(nc5cc(C)c(C)cc54)C3N2C)cc1` (stereo unspecified), for which the inhibition is -13.9%.

As for `O=C(Nc1ccccc1)c1cccnc1Nc1ccccc1`, the inhibition is -4%.

Regarding `CC(CC(=O)Nc1cc(C(F)(F)F)ccc1Cl)c1ccccc1` (stereo unspecified), the inhibition was 0.82%.

As to `CCOc1ccc(Cl)cc1-c1cc(C(=O)NCc2cccs2)[nH]n1`, the inhibition was 66.4% (active).

On to `COc1ccc(C2CC(c3cccs3)=NN2c2nc(C)c(C(C)=O)s2)cc1OC` (stereo unspecified), for which the inhibition was 73.4% (active).

For the molecule `Cc1nc(-c2ccc(Cl)cc2)sc1C1(C)CC(c2ccc(Br)cc2)=NO1` (stereo unspecified), the inhibition is -3.75%.

As to `COc1cccc(CNc2nc(NCc3ccccc3OC)nc3ccsc23)c1`, the inhibition was 35.8%.

In the case of `CN(C)CCNC(=O)c1ccc(-c2cn3c(-c4ccc(Oc5ccccc5)cc4)cnc3cn2)cc1`, the inhibition was 87.2% (active).

Take `COc1ccc2sc(-c3ccc(N(C)C)cc3)c(-c3ccc4cc[nH]c4c3)c2c1`: the inhibition is -13.7%.

`Cc1ccccc1CN1C[C@@H]2C[C@@H](c3cn(C)nc3-c3ccccc3)N3CCC[C@@]23C1=O`: the inhibition was -13.4%.

On to `CCOC(=O)C1(C)CCCN(C(=O)c2ccc(F)c(Cl)c2)C1` (stereo unspecified), for which the inhibition is -12.7%.

On to `COc1ccc(Oc2cn[nH]c2-c2ccc(OC)cc2O)cc1`, for which the inhibition was -11.7%.

As to `Cc1cccc(-c2nc3ccc(C(=O)NCCN4CCN(C)CC4)cc3nc2-c2cccc(C)c2)c1`, the inhibition is 2.79%.

As to `CCCCC[C@H](C)N1C[C@@H](COCc2ccccc2)Oc2cc(N3CC[C@@H](N(C)C)C3)ccc2S1(=O)=O`, the inhibition is 16.6%.

As for `Cc1oc(-c2ccccc2Cl)[n+]([O-])c1C`, the inhibition was -3.08%.
